The target in test [1] is Thyrotropin receptor (Homo sapiens) (UniProt P16473). In words: qHTS assay to identify small molecule antagonists of the thyroid stimulating hormone receptor (TSHR) signaling pathway (AID 1259385; calls by dose curve; further: nearly all actives have a fitted effect of over 20% in size). The procedure, abridged:
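Antagonist mode: compound-treated TSHR-expressing HEK293 cells were stimulated with 1.5 ng/mL TSH (final) in presence of Ro20-1724 for 30 min at RT. HTRF cAMP detection after 1 h; each compound tested at 15 concentrations, triplicate.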

Test [2] in a line: qHTS assay to identify small molecule agonists of the estrogen receptor alpha (ER-alpha) signaling pathway in the presence of an antagonist - cell viability counter screen (AID 1259386).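 Further: series mostly up to about 92 µM; cells exposed to compounds for 22 h at 37 °C before the viability read; nearly all actives have a fitted effect of over 30% in size.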 The gist of the method:
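Cytotoxicity was measured in parallel with the ERE-luciferase agonist screen, in the same wells. The cells were VM7Luc4E2, which endogenously express ER-alpha, and treatment was with compounds plus 10.0nM ICI-182,780 for 22hr.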
A general note: In qHTS, concentration-response curves come from the screen itself.

Test [3] addresses Progesterone receptor (Homo sapiens) (UniProt P06401). In words: qHTS assay to identify small molecule agonists of the progesterone receptor (PR) signaling pathway (AID 1346784; calls by dose curve; further: nearly all actives have a fitted effect of over 30% in size). The procedure, abridged: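 PR-UAS-bla HEK 293T cells carrying a UAS-driven beta-lactamase reporter were seeded in medium with 2% charcoal-stripped FBS, preincubated 6 hr at 37C, then exposed to compounds in DMSO for 16 hr; agonism was read by LiveBLAzer B/G FRET fluorescence.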

Test [4] in a line: qHTS assay to identify small molecule antagonists of the progesterone receptor (PR) signaling pathway - cell viability counter screen (AID 1346798). Further: series mostly up to about 92 µM; nearly all actives have a fitted effect of over 50% in size. The gist of the method:
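PR-UAS-bla HEK293T cells in medium with 2% charcoal-stripped FBS were treated with compounds plus R5020 for 16 hr at 37C. Cell viability was then read by CellTiter-Glo luminescence after 30 min at room temperature in the same wells.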

The nature of test [5]: qHTS assay to identify small molecule agonists of the progesterone receptor (PR) signaling pathway - cell viability counter screen (AID 1346799; calls by dose curve; further: nearly all actives have a fitted effect of over 45% in size). The gist of the method:
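PR-UAS-bla HEK293T cells, 3,000 per well in medium with 2% charcoal-stripped FBS, were preincubated 6 hr at 37C, then exposed to compounds for 16 hr; viability was read as CellTiter-Glo luminescence after 30 min at room temperature.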

Test [6] in a line: qHTS assay to identify small molecule antagonists of the TGF-beta/Smad signaling pathway - cell viability counter screen (AID 1346824). Further: nearly all actives have a fitted effect of over 50% in size. The gist of the method: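 Cytotoxicity counter-screen run in the same wells as the beta-lactamase Smad reporter read: CellTiter-Glo luminescence after 30 min at room temperature. HEK 293T SBE-bla cells had 5 hr compound exposure at 37 C with TGF-beta1 (0.25 ng/mL stock).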

Test [7] is described as follows: qHTS assay to identify small molecule agonists of the TGF-beta/Smad signaling pathway (AID 1346859; active means well fitted activation curve with a large enough effect in the signal ratio in the repeat runs, not every such curve was filed as active; the % refers to the signal ratio; further: series mostly up to about 77 µM). The gist of the method: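 HEK 293T cells stably carrying a beta-lactamase reporter driven by the Smad binding element were seeded overnight, exposed to DMSO-dissolved compounds for 5 hr at 37 C, 5% CO2, then loaded with FRET substrate for 2 hr at room temperature.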

Test [8] is described as follows: Human pregnane X receptor (PXR) small molecule agonists, qHTS cell viability counter screen (AID 1346977). Further: nearly all actives have a fitted effect of over 50% in size. Further: potency means the concentration at half of the fitted maximal effect. The procedure, abridged:
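PXR-Luc HepG2 cells in medium with 5% charcoal-stripped FBS were pre-incubated 5hr, then exposed to compounds for 24hr at 37C. Viability was read in the same wells by CellTiter-Fluor fluorescence, reagent added after 23hr with a 1hr incubation.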

Test [9] is described as follows: Caspase-3/7 induction in HepG2 cells by small molecules, qHTS assay (AID 1346978). Further: nearly all actives have a fitted effect of over 15% in size. The procedure, abridged:
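Caspase-3/7 induction was measured by Caspase-Glo 3/7 luminescence (30 min, room temperature) after a 17 hr compound exposure of wild-type HepG2 cells seeded at 2,000 per well and pre-incubated 5 hr.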

Test [10] is described as follows: Caspase-3/7 induction in CHO-K1 cells by small molecules, qHTS assay (AID 1346980). Further: nearly all actives have a fitted effect of over 15% in size. The gist of the method:
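Luminescent Caspase-Glo 3/7 read (30min, room temperature) quantified apoptosis induction. Cells were wild-type CHO-K1, treated with compound for 17hr at 37 C and 5% CO2.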

The nature of test [11]: Caspase-3/7 induction in HepG2 cells by small molecules, qHTS cell viability counter screen (AID 1346981). Further: series mostly up to about 92 µM; nearly all actives have a fitted effect of over 30% in size. The procedure, abridged: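 Cell viability is measured as a cytotoxicity counter screen alongside the Caspase-Glo 3/7 readout in identical wells. Wild-type HepG2 cells are treated with test compounds for 16 hr at 37 C before CellTiter-Fluor addition and a 1-hr incubation.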

Test [12] concerns the target Nuclear receptor subfamily 1 group I member 2 (Homo sapiens) (UniProt O75469). Kind of test: Human pregnane X receptor (PXR) small molecule agonists, qHTS assay (AID 1346982). Further: nearly all actives have a fitted effect of over 35% in size. Further: potency means the concentration at half of the fitted maximal effect. The gist of the method:
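Cells: HepG2 stably carrying PXR-Luc. Medium held 5% charcoal-stripped FBS. Compounds in DMSO added after 5 hr plating, incubated 24 hr, then luminescence quantified with ONE-Glo.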

Test [13] deals with Progesterone receptor (Homo sapiens) (UniProt P06401). Kind of test: qHTS assay to identify small molecule antagonists of the progesterone receptor (PR) signaling pathway (AID 1346795; active means well fitted inhibition curve with a large enough effect in the signal ratio in the repeat runs, not every such curve was filed as active; the % refers to the signal ratio). The gist of the method: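 PR-UAS-bla HEK293T cells carrying a UAS-driven beta-lactamase reporter were plated in medium with 2% charcoal-stripped FBS and rested 6 hr at 37C. Compounds were added with 1 nM R5020 (final) for 16 hr, then FRET substrate loaded 2 hr at room temperature.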
Sequence of Progesterone receptor (Homo sapiens) (P06401 whole entry, looked up): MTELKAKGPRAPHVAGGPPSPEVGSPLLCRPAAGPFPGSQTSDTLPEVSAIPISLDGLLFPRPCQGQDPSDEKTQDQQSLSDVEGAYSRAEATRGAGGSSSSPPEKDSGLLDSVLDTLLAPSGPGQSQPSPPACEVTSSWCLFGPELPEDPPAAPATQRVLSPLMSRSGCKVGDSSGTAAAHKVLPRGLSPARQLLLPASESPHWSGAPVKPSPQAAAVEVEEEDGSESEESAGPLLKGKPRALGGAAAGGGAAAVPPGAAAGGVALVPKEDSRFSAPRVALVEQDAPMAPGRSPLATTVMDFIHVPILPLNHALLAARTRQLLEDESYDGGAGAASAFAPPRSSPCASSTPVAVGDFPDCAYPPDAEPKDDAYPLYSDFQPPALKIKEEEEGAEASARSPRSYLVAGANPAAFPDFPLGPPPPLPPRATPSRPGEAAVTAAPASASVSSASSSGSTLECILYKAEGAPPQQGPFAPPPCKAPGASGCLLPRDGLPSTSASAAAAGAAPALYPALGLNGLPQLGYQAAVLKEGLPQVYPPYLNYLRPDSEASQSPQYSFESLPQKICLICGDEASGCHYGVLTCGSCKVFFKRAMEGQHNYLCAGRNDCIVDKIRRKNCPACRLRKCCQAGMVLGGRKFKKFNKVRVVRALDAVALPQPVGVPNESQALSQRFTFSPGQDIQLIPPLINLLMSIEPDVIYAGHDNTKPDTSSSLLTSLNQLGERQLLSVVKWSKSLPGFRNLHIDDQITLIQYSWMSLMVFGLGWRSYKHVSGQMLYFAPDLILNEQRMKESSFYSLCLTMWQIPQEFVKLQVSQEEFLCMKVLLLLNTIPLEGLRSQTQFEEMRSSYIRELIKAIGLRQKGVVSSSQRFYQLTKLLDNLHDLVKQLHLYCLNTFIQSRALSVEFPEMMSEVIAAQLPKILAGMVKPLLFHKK

Test [14] is described as follows: qHTS assay to identify small molecule agonists of the TGF-beta/Smad signaling pathway - cell viability counter screen (AID 1346829). Further: top concentration of the series differs between compounds; nearly all actives have a fitted effect of over 45% in size. The gist of the method:
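Tox21 qHTS format: SBE-bla HEK 293T cells treated with DMSO-dissolved compounds for 5 hr; CellTiter-Glo luminescence after 30 min at room temperature.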

Test [15] in a line: Caspase-3/7 induction in CHO-K1 cells by small molecules, qHTS cell viability counter screen (AID 1346979). Further: nearly all actives have a fitted effect of over 35% in size. The gist of the method: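 Wild-type CHO-K1 cells were seeded at 1,500 per well, rested 5hr at 37 C, then exposed to compounds in DMSO. After 16hr, CellTiter-Fluor reagent was added and fluorescence read 1hr later as the viability measure.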
Test [16] deals with Thyrotropin-releasing hormone receptor (Homo sapiens) (UniProt P34981). In words: qHTS assay to identify small molecule antagonists of the thyrotropin-releasing hormone receptor (TRHR) signaling pathway (AID 1346877; active means well fitted inhibition curve with a large enough effect in the repeat runs, not every such curve was filed as active; further: series mostly up to about 51 µM). The procedure, abridged: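 Antagonism is measured as suppression of the calcium response to 1 nM TRH in TRHR-HEK293 cells that have been dye-loaded for 2 h at 37 °C after overnight plating. Each compound is tested at 15 concentrations in triplicate.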
Sequence of Thyrotropin-releasing hormone receptor (Homo sapiens) (P34981 whole entry, looked up): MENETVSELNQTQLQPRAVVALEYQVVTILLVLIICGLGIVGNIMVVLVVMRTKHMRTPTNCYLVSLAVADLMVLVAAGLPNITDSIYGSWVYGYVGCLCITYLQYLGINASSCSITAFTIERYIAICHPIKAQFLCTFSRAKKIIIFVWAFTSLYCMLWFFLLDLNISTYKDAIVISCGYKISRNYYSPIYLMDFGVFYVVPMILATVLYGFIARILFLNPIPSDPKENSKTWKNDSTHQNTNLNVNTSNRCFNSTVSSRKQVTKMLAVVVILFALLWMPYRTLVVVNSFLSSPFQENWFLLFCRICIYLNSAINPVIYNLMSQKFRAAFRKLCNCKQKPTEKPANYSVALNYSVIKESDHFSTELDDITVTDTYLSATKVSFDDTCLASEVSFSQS

Test [17] shares this target. Kind of test: qHTS assay to identify small molecule agonists of the thyrotropin-releasing hormone receptor (TRHR) signaling pathway (AID 1346891; calls by dose curve; further: series mostly up to about 58 µM). The gist of the method: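 TRHR-expressing HEK293 cells were plated 18 h at 37 °C/5% CO2, loaded with calcium dye 2 h at 37 °C, then given compound in DMSO; fluorescence was read kinetically for 3 min at 1 s intervals.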

Each structure is given as a SMILES string. A number with no mark means an inactive call. Inconclusive results are not listed. Calls of active or inactive are those of the source. Unless noted, the call rests on the fitted dose curve; in most records, active means well fitted curve in the direction sought with a large enough effect in the repeat runs; inconclusive means weak or mixed curves; inactive means no such curve, though single readings can be large; an effect the other way counts as inactive or inconclusive.

Sequence of Nuclear receptor subfamily 1 group I member 2 (Homo sapiens) (O75469 whole entry, looked up): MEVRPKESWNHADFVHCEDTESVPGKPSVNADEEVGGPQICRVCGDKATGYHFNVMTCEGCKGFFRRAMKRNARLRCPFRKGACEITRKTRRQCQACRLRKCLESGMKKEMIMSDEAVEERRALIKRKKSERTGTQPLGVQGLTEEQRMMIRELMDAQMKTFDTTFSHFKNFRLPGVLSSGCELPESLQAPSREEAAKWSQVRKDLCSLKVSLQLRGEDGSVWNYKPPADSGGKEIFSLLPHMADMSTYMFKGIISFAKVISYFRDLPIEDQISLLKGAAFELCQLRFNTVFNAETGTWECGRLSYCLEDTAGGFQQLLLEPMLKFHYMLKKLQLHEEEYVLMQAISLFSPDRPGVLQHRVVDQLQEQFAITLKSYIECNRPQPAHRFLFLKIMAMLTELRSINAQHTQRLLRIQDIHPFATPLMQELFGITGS
Sequence of Thyrotropin receptor (Homo sapiens) (P16473 whole entry, looked up): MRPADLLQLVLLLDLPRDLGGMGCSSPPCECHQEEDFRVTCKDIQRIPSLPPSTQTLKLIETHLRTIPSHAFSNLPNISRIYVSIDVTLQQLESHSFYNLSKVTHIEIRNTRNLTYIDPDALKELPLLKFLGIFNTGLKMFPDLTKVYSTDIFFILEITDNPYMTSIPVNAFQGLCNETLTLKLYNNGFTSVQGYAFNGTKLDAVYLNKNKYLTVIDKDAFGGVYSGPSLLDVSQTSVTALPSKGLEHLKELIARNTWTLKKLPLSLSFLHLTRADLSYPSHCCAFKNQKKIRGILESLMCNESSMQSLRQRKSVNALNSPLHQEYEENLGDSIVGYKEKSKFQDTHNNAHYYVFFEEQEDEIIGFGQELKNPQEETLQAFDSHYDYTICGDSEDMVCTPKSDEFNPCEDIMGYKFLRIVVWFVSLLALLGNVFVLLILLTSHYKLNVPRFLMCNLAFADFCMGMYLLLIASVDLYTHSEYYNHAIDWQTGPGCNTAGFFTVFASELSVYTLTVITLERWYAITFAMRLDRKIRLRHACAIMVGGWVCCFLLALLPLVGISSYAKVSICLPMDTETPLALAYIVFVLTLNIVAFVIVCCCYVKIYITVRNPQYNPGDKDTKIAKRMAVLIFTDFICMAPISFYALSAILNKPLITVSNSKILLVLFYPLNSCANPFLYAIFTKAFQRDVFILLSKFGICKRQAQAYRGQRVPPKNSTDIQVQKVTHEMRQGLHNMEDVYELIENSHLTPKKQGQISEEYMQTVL

On to `Cc1ccc(Cl)cc1N`, for which the Potency result in test [1], in test [2], in [3], in [4], in test [5] and in test [7] was “inactive” each time. The Potency entry in [8], in test [9] and in test [11] was “inactive” each time. In addition, the result in test [6] and in [10] was inactive. Also, in test [12], the Potency is 55.5 µM (active).
Regarding `CCCC(=O)OC(=O)CCC`, the Potency entry in [1], in test [2], in test [13], in [4], in test [5] and in [14] was “inactive” throughout. Besides, the Potency result in test [7], in [8], in test [9], in [15], in test [11] and in test [12] was “inactive” throughout. In addition, the call in test [6] and in test [10] was inactive.
Take `CC(=O)OCCC(C)CC(C)(C)C` (centres undefined): the Potency result in test [1], in [2], in test [3], in test [4], in test [14] and in [7] was “inactive” throughout. In addition, the Potency entry in test [8], in [9], in [11] and in [12] was “inactive” throughout. For the same compound, the compound was classed as inactive in [6] and in [10].
In the case of `O=C(/C=C/c1ccc([N+](=O)[O-])cc1)c1ccccc1`, the Potency result in test [1], in test [2], in test [3], in [4] and in test [14] was “inactive” each time. The call in [6] and in test [10] was inactive. In addition, the Potency in [8] was 61.3 µM (active); in [12] it was 24.4 µM (active).
As for `O=C(c1ccccc1)C1CCC1`, the Potency entry in test [1], in [2], in test [3], in test [4], in test [14] and in test [7] was “inactive” throughout. Further, the Potency result in test [8], in [9], in test [15], in test [11] and in test [12] was “inactive” each time. Moreover, the call in test [6], in [16], in test [17] and in test [10] was inactive.
Turning to `Oc1ccc2c(c1)Cc1ccccc1-2`, the Potency result in test [1], in test [2], in test [3], in test [4], in [7] and in test [8] was “inactive” each time. The Potency entry in [9] and in [11] was “inactive” each time. For the same compound, the call in test [6], in test [16], in test [17] and in test [10] was inactive. Besides, the Potency in test [12] is 30.6 µM (active).
For `O=C(NS(=O)(=O)/C=C/c1ccccc1)c1ccc(F)cc1Cl`, the Potency result in [1], in test [2], in test [3], in test [4], in test [14] and in test [7] was “inactive” each time. Moreover, the Potency entry in [8], in test [9] and in test [15] was “inactive” throughout. Also, the result in test [6], in [16], in test [17] and in test [10] was inactive. In test [12], the Potency was 19.3 µM (active).

Source of the values: PubChem BioAssay (Tox21).
